Inconclusive results are not listed. Calls of active or inactive are those of the source. Calls come from the whole dose curve; as a rule, active = well fitted cell-killing curve with a large enough effect; inconclusive = small, poorly fitted or top-dose-only effect, or effect the other way; inactive = no such curve, though single readings can be large or run the other way.
Assay: Quantitative High-Throughput drug screen in 47 multiple myeloma cell lines against the NCATS MIPE library collection: U266_ATCC cell viability assay (AID 1919864); note: nearly all actives have a fitted effect of over 35% in size
Settings: U266 myeloma viability, CellTiter-Glo ATP luminescence, 48 h; series mostly up to 45.8 µM
Description: PI: Beverly A. Mock Ph.D.
Laboratory of Cancer Biology and Genetics,
Center for Cancer Research, National Cancer Institute,
National Institute of Health, Bethesda, Maryland
Drug resistance and disease progression are common in multiple myeloma (MM) patients, underscoring the need for new therapeutic combinations. […] We hypothesized that effective combinations would reduce MYC expression and enhance p16 activity. […] These preclinical data identify potentially useful drug combinations for evaluation in drug-resistant MM and reveal potential mechanisms of combined drug sensitivity.
Described herein is the primary MIPE qHTS used to cherrypick compounds. Validated compounds were then further tested for potential synergistic activiy.
[1] Peat TJ, Gaikwad SM, Dubois W, Gyabaah-Kessie N, Zhang S, Gorjifard S, Phyo Z, Andres M, Hughitt VK, Simpson RM, Miller MA, Girvin AT, Taylor A, Williams D, D'Antonio N, Zhang Y, Rajagopalan A, Flietner E, Wilson K, Zhang X, Shinn P, Klumpp-Thomas C, McKnight C, Itkin Z, Chen L, Kazandijian D, Zhang J, Michalowski AM, Simmons JK, Keats J, Thomas CJ, Mock BA. Drug combinations identified by high-throughput screening promote cell cycle transition and upregulate Smad pathways in myeloma. Cancer Lett. 2023 Aug 1;568:216284. doi: 10.1016/j.canlet.2023.216284. Epub 2023 Jun 24. PMID: 37356470; PMCID: PMC10408729.
SEQUENCE No. (e.g., 1, 2, 3, etc.); […] (e.g., Cells, Incubation, Reagent, etc.); VALUE and DESCRIPTION.
1; Cells; 5 uL; white, solid bottom 1536-well Greiner assay plate.
2; Compounds; 23 nL; Kalypsis pin tool (Wako USA) equipped with a 1536-well pin head to transfer to the assay plates.
3; Incubation; 48 hours; 37C incubation.
4; Reagent;5uL; CellTiter Glo (Promega).
5; Detector; 425V; Luminescence; Viewlux PerkinElmer.
NOTES (numbers refer to Sequence numbers above)
1. The cell-based screening methods employed in this study were like those previously published. Briefly, the corresponding myeloma cell lines were screened in 1,536-well plates with 500 cells, 5-uL per well for inhibition of cell viability (assessed by measuring ATP levels with CellTiterGlo).
2. NCATS MIPE 4.0 library of approved and investigational drugs were added using the Kalypsis pin tool. Wells treated with DMSO only for 100% viability and media only for 0% viability were used as controls.
3. The assay plates were covered and incubated for 48 hours in a 37C, 5% CO2 incubator with controlled humidity.
4. After 48 hours, CellTilter-GloTM luminescent substrate mix (Promega) reagent was added to the assay plate and plates we incubated for 5 min at room temperature.
5. Signal was measured as median relative luminescence units on a ViewLux (PerkinElmer) multiplate reader.
[1] Heske CM, Davis MI, Baumgart JT, Wilson K, Gormally MV, Chen L, Zhang X, Ceribelli M, Duveau DY, Guha R, Ferrer M, Arnaldez FI, Ji J, Tran HL, Zhang Y, Mendoza A, Helman LJ, Thomas CJ. Matrix Screen Identifies Synergistic Combination of PARP Inhibitors and Nicotinamide Phosphoribosyltransferase (NAMPT) Inhibitors in Ewing Sarcoma. Clin Cancer Res. 2017 Dec 1;23(23):7301-7311. doi: 10.1158/1078-0432.CCR-17-1121. Epub 2017 Sep 12. PMID: 28899971; PMCID: PMC6636827.
Potency is the fitted concentration of half-maximal effect.

Row | SMILES | Potency
1 | O=C(NC[C@H](O)CO)c1ccncc1Nc1ccc(I)cc1F | 20.9 µM (active)
2 | Cc1ccc(C(=O)N(CCCN)[C@@H](c2nc3cc(Cl)ccc3c(=O)n2Cc2ccccc2)C(C)C)cc1 | 26.4 µM (active)
3 | CCCCc1ccc(NS(=O)(=O)c2ccc(C)c(C(=O)N3CCN(c4cccc(C)c4C)CC3)c2)cc1 | 13.2 µM (active)
4 | O=C(CCCN1CCN(c2ccc(F)cc2)CC1)NC1c2ccccc2CSc2ccccc21 (stereo not given) | 20.9 µM (active)
5 | OC(c1cc(C(F)(F)F)nc2c(C(F)(F)F)cccc12)C1CCCCN1 (stereo not given) | 26.4 µM (active)
6 | CC(O)=C(C#N)C(=O)Nc1ccc(C(F)(F)F)cc1 | 23.5 µM (active)
7 | COc1c(C)cnc(Cn2cnc3c(Cl)nc(N)nc32)c1C | 0.166 µM (active)
8 | NC(=O)c1nnn(Cc2cc(Cl)c(C(=O)c3ccc(Cl)cc3)c(Cl)c2)c1N | 16.6 µM (active)
9 | CN[C@@H](C)[C@H]1[C@H](O)C[C@@]2(C)[C@@H]3CC[C@H]4C(C)(C)[C@@H](NC)CC[C@@]45C[C@@]35CC[C@]12C | inactive
10 | CCC(=O)N1CCN(c2ccc(-n3c(=O)ccc4cnc5ccc(-c6cnc7ccccc7c6)cc5c43)cc2C(F)(F)F)CC1 | 0.0418 µM (active)
11 | CC(NCCc1ccc(O)cc1)C(O)c1ccc(O)cc1 (stereo not given) | inactive
12 | Cc1cc2nc3c(=O)[nH]c(=O)nc-3n(CC(O)C(O)C(O)CO)c2cc1C (stereo not given) | inactive
13 | COc1ccc(CCN(C)CCCOc2ccc(S(=O)(=O)c3[nH]c4ccccc4c3C(C)C)cc2)cc1OC | 18.7 µM (active)
14 | Cc1csc(-c2nnc(Nc3ccc(Oc4ncccc4-c4ccnc(N)n4)cc3)c3ccccc23)c1 | 23.5 µM (active)
15 | O=C(O)CCNc1cc(N2CCc3ccccc3CC2)nc(-c2ccccn2)n1 | inactive
16 | COc1ccc2nc3cc(Cl)ccc3c(Nc3cc(CN4CCCC4)c(O)c(CN4CCCC4)c3)c2n1 | 23.5 µM (active)
17 | O=C(O)Cc1cccc(OCCCN(Cc2cccc(C(F)(F)F)c2Cl)CC(c2ccccc2)c2ccccc2)c1 | inactive
18 | CC(C)N(CCCNC(=O)Nc1ccc(C(C)(C)C)cc1)C[C@H]1O[C@@H](n2cc(Br)c3c(N)ncnc32)[C@H](O)[C@H]1O | 20.9 µM (active)
19 | COc1cc2c(cc1OC)[C@@H]1Cc3ccc(OC)c(OC)c3CN1CC2 | 11.8 µM (active)
20 | O=C(O)C1=CC(O)C(O)[C@H](O)C1 (stereo not given in full) | inactive

Row | SMILES | Potency
21 | NS(=O)(=O)c1cc(Cl)c(Cl)c(S(N)(=O)=O)c1 | inactive
22 | NC1(C(=O)N[C@@H](CCO)c2ccc(Cl)cc2)CCN(c2ncnc3[nH]ccc23)CC1 | 13.2 µM (active)
23 | c1ccc(CNc2nc(N3CCOc4ccccc43)nc3c2CCCC3)cc1 | inactive
24 | O=C(O)CCC=CCC[C@@H]1[C@H](N2CCCCC2)[C@@H](O)C[C@@H]1OCc1ccc(-c2ccccc2)cc1 | inactive
25 | CCNC(=O)[C@H]1O[C@@H](n2cnc3c(N)nc(NCCc4ccc(CCC(=O)O)cc4)nc32)[C@H](O)[C@H]1O | 0.118 µM (active)
26 | COc1ccc(-c2ccc3ncc4c(c3c2)n(-c2ccc(N3CCNCC3)c(C(F)(F)F)c2)c(=O)n4C)cn1 | 0.118 µM (active)
27 | CNc1nc(Nc2ccc(C(=O)N3CCOCC3)cc2OC)ncc1Cl | inactive
28 | CC(C)[C@H](O)C(=O)N[C@@H](C)C(=O)N[C@@H]1C(=O)N(C)CCc2ccccc21 | inactive
29 | OC[C@H]1O[C@@H](O[C@H]2[C@@H](O)[C@@](O)(CO)O[C@@H]2CO)[C@H](O)[C@@H](O)[C@@H]1O | inactive
30 | COc1ccc(-c2oc3c(CC=C(C)C)c(O)cc(O)c3c(=O)c2O)cc1 | 16.6 µM (active)
31 | CC(=O)OCC(=O)[C@@]12OC(C)(C)O[C@H]1C[C@H]1[C@@H]3C[C@H](F)C4=CC(=O)C=C[C@]4(C)[C@@]3(F)[C@@H](O)C[C@@]12C | inactive
32 | CN(C)c1ccc(-c2nc3ncc(Cl)c(N4CCN(CC(=O)Nc5nccs5)CC4)c3[nH]2)cc1 | 2.96 µM (active)
33 | CC1=C(C(=O)Nc2cc3cn[nH]c3cc2F)C(c2ccc(C(F)(F)F)cc2)CC(=O)N1 (stereo not given) | inactive
34 | OC[C@H]1O[C@@H](OCCc2ccc(O)cc2)[C@H](O)[C@@H](O)[C@H]1O | 20.9 µM (active)
35 | COc1c(C)c2c(c(O)c1CC=C(C)CCC(=O)OCCN1CCOCC1)C(=O)OC2 | 8.33 µM (active)
36 | CC(C)CN(C[C@@H](O)[C@H](Cc1ccccc1)NC(=O)O[C@H]1CO[C@H]2OCC[C@H]21)S(=O)(=O)c1ccc(N)cc1 | 1.32 µM (active)
37 | O=C1NC(=O)C(=Cc2ccc(-c3ccc(F)cc3O)o2)S1 | inactive
38 | CN(C)c1nc(Cc2ccc(NC(=O)c3ccc(C(F)(F)F)cc3)cc2)nc(N(C)C)c1CC(=O)O | inactive
39 | CNC1[C@H](O)C(O[C@@H]2C(O)C(O[C@H]3O[C@H]([C@@H](C)NC)CC[C@H]3N)[C@@H](N)C[C@H]2N)OC[C@]1(C)O (stereo not given in full) | inactive
40 | Cn1c(=O)c(-c2c(Cl)cccc2Cl)cc2cnc(Nc3cccc(C(=O)O)c3)nc21 | inactive

Reference: PubChem BioAssay (NCATS)
